Measurements from PubChem BioAssay (NCATS).
Records with an inconclusive call do not appear. Entries that show only a call come without a potency. The source made the active and inactive calls. The call rests on the fitted dose curve; in most records, active means well fitted inhibition curve with a large enough effect; inconclusive means small, poorly fitted or top-dose-only effect; inactive means no such curve, though single readings can be large or run the other way. Bridge positions count the residues as written; N and C are the ends. Square brackets hold non-standard residues; d marks the D form. Peptide text beside a SMILES is read from it. NMeY = CN[CH](Cc1ccc(O)cc1)C(=O)O

Target: Retinaldehyde dehydrogenase 3 (Homo sapiens) (UniProt P47895)
Assay: qHTS for Inhibitors of the Aldehyde Dehydrogenase Family (ALDH1A3) Primary screen (AID 2061315)
Details: ALDH inhibition qHTS; series mostly up to 56 µM

Row | Compound | Potency | activity change, negative = inhibition
1 | CC(C)S(=O)(=O)NC[C@@H]1CC(c2ccc(N3CCCC3)c(F)c2)=NO1 | inactive | –
2 | CCC(C)C1NC(=O)C2CCCN2C(=O)C(NC(C)=O)C(C)OC(=O)C(Cc2ccc(OC)cc2)N(C)C(=O)C2CCCN2C(=O)C(C(C)C)NC1=O (stereo not given) (Ac-TPIVP[NMeY](Me); ester 1-C; configuration not given here) | inactive | –
3 | CC[N+]1(CC)CCC(=C(c2ccccc2)c2ccccc2)C1C (stereo not given) | inactive | –
4 | COC1CC/C=C(\C)C(=O)Nc2cc(O)cc(c2)CC(C)CC(OC)C(O)C(C)/C=C(\C)C1OC(N)=O (stereo not given) | inactive | –
5 | Cc1nc2ccc(Oc3ccc(F)cc3)cc2c(=O)n1C[C@H]1CCCN(C(C)C)C1 | inactive | –
6 | C/C1=C\C[C@H](O[C@@H]2O[C@H](CO)[C@@H](O)[C@H](O)[C@H]2O)/C(C)=C/[C@H]2OC(=O)[C@H](C)[C@@H]2CC1 | inactive | –
7 | C=C(C)C1CC(O)C(C)C12CC(O)C1(C)OC1C2O (stereo not given) | inactive | –
8 | CC1(C)CC[C@]2(C(=O)O[C@@H]3O[C@H](CO)[C@@H](O)[C@H](O)[C@H]3O)[C@H](O)C[C@]3(C)C(=CCC4[C@@]5(C)CC[C@H](O[C@@H]6OC[C@@H](O)[C@H](O)[C@H]6O)[C@@](C)(C(=O)O)C5CC[C@]43C)[C@@H]2C1 (stereo not given in full) | inactive | –
9 | C/C=C/C=C/C=C/C(=O)O[C@@H]1[C@@H](OC)C2=C(C(=O)N(C(C)C(=O)O)C2)[C@@]2(C)CCCC(C)(C)[C@H]12 (stereo not given in full) | inactive | –
10 | C/C(=C\CCC1(C)C2CC3C(C2)C31C)C(=O)O (stereo not given) | inactive | –
11 | O=C(/C=C/c1ccc(O)cc1)O[C@@H]1C[C@@](O)(C(=O)O)C[C@@H](O)[C@@H]1O | inactive | –
12 | C[C@@H](Nc1cc(NS(=O)(=O)N2CCC2)nc(SCc2cccc(F)c2F)n1)[C@@H](O)CO | inactive | –
13 | CC(=O)OC1C[C@]2(C)C(O)CC(C)=C[C@H](OC(=O)c3ccc(O)cc3)C2[C@]1(O)C(C)C (stereo not given in full) | inactive | –
14 | O=C(O[C@H]1[C@@H]2C=CO[C@@H](O[C@@H]3O[C@H](CO)[C@@H](O)[C@H](O)[C@H]3O)[C@@H]2[C@@]2(CO)O[C@@H]12)c1ccccc1 | inactive | –
15 | CCNC1(C(N)=O)CN(c2nc(C)nc3c(-c4ccc(Cl)cc4)c(-c4ccccc4Cl)nn23)C1 | inactive | –
16 | CCc1ccc(Cc2ccc3c(c2)[C@]2(OC3)O[C@H](CO)[C@@H](O)[C@H](O)[C@H]2O)cc1 | inactive | –
17 | Nc1nc2c(c(=O)[nH]1)C[C@@H](CCc1ccc(C(=O)N[C@@H](CCC(=O)O)C(=O)O)cc1)CN2 | inactive | –
18 | C/C=C(/C)C(=O)OC1C=C2C3C(C)C(C)C(OC(=O)C(C)C(C)O)CC3(C)CCC2(C)C2(C)CC(OC(C)=O)C3C(C)(C)C(O)C(=O)CC3(C)C12 (stereo not given) | inactive | –
19 | C[C@H](C(=O)NC1CCCC1)N(C(=O)Cn1nnc(-c2ccc3c(c2)OCO3)n1)C1CCCCC1 | inactive | –
20 | O=C(O)Cc1ccccc1Oc1ccc(Cl)cc1Cl | inactive | –

Row | Compound | Potency | activity change, negative = inhibition
21 | CC1(C)CC2C3=CCC4[C@@]5(C)CC[C@H](OC6OCC(O)C(OC7OC(CO)C(O)C(O)C7O)C6O)C(C)(C)C5CC[C@@]4(C)[C@]3(C)C[C@H](O)[C@@]2(CO)[C@H](OC(=O)c2ccccc2)C1 (stereo not given in full) | inactive | –
22 | COCC(=O)N1CCc2cc(-c3csc(NC(=O)c4cc(OC)cc(OC)c4)n3)ccc21 | inactive | –
23 | COc1ccc([C@H]2OC[C@H]3O[C@@H](O[C@H]4[C@@H]2NC[C@@H]4O)[C@H](O)[C@H]3O)cc1 | inactive | –
24 | C[C@@H]1O[C@@H](O[C@H]2[C@H](OC(=O)C34CCC5(C)C(=CCC6C7(C)CC(O)C(O[C@@H]8O[C@H](C(=O)O)[C@@H](O)[C@H](O)[C@H]8O)C(C)(C(=O)O)C7CCC65C)C3CC(C)(C)CC4O)O[C@H](C)[C@@H](O)[C@@H]2O)[C@H](O)[C@@H](O[C@@H]2OC[C@](O)(CO)[C@H]2O[C@@H]2O[C@H](CO)[C@@H](O)[C@H](O)[C@H]2O)[C@H]1O (stereo not given in full) | – | 5.31% [at 11.2 µM] (inactive)
25 | O=c1c2cccnc2n(-c2cccc([N+](=O)[O-])c2)c(=O)n1Cc1ccncc1 | inactive | –
26 | C[C@]1(CO)CN(c2cc(C(=O)Nc3ccc4c(c3)-c3c(c(C(N)=O)nn3-c3ccc(F)cc3)CC4)c(Cl)cn2)C[C@@]1(C)CO | inactive | –
27 | CC(C)c1ccc(CC(=O)N2CCC[C@@H](c3cccc(OC(C)(C)C(=O)O)c3)C2)cc1 | inactive | –
28 | COc1cc(C)c(C(=O)Oc2cc(C)c(C(=O)Oc3cc(C)c(C(=O)NC(C)C(=O)O)c(O)c3)c(O[C@@H]3O[C@H](CO)[C@@H](O)[C@H](O)[C@H]3OC(C)=O)c2)c(OC)c1 (stereo not given in full) | inactive | –
29 | C/C=C(\C)C(=O)O[C@H]1[C@H](O)[C@]2(COC(C)=O)[C@H](O)C[C@]3(C)C(=CCC4[C@@]5(C)CC[C@H](O[C@@H]6O[C@H](C(=O)O)[C@@H](O[C@@H]7O[C@H](CO)[C@@H](O)[C@H](O)[C@H]7O)[C@H](O)[C@H]6O[C@@H]6O[C@H](CO)[C@@H](O)[C@H](O)[C@H]6O)[C@](C)(CO)C5CC[C@]43C)[C@@H]2CC1(C)C (stereo not given in full) | inactive | –
30 | CC(C)(C)Oc1ccc(OCC2Cc3ccccc3CN2C(=O)c2cccc3ccccc23)cc1 (stereo not given) | inactive | –
31 | COc1cc(/C=C/C(=O)O[C@@H]2C[C@](O)(C(=O)O)C[C@@H](O)[C@H]2O)ccc1O | inactive | –
32 | CC(=O)OC[C@H]1O[C@H](O[C@]2(CO)O[C@H](CO)[C@@H](OC(=O)/C=C/c3ccccc3)[C@@H]2O)[C@H](O)[C@@H](O)[C@@H]1O | inactive | –
33 | Fc1ccc(-c2c3cccc(C(F)(F)F)c3nn2Cc2ccc(F)cc2Cl)cc1 | inactive | –
34 | CC(C)(O)/C=C/CC(C)(O)C1C(O)CC2(C)C3CCC4C(C)(C)C(=O)CCC4(C)C3CCC12C (stereo not given) | inactive | –
35 | Cc1ccc(C(C)C)c(O[C@@H]2O[C@H](CO)[C@@H](O)[C@H](O)[C@H]2O)c1 | inactive | –
36 | C[C@@H]1CCC/C=C/[C@H]2CC(=O)C[C@@H]2[C@@H](O)/C=C/C(=O)O1 | inactive | –
37 | C=C(C)C(=O)OC1CC2(C)OC(=CC2=O)C(=C)CC2OC(=O)C(=C)C12 (stereo not given) | inactive | –
38 | C[C@H]1[C@@H](O)[C@H](O)C2[C@]3(C)C([C@@H](O)[C@H]4OC(=O)[C@@H]1[C@@]24C)[C@](C)(O)C=C[C@H]3O[C@@H]1O[C@H](CO)[C@@H](O)[C@H](O)[C@H]1O (stereo not given in full) | inactive | –
39 | CCC1C(=O)OC23C=C[C@@H]4C(C(=O)O)=CO[C@H](O[C@@H]12)[C@@H]43 (stereo not given in full) | inactive | –
40 | COC(=O)C1=CO[C@@H](O[C@@H]2O[C@H](CO)[C@@H](O)[C@H](O)[C@H]2O)C2C1CC(O)C2C (stereo not given in full) | inactive | –
